High-throughput results deposited in PubChem BioAssay by National Center for Advancing Translational Sciences (NCATS).
HPGD inh = HPGD (human) dehydrogenase inhibition; AID 894; Potency, µM, without a hit: at the highest dose activity change, negative = inhibition, usual class: inhibitors; P15428; 4.3% of 150,000 active; purified HPGD, NADH fluorescence kinetic, PGE2 substrate; active means well fitted inhibition curve with a large enough effect, not every such curve was filed as active; inconclusive means small, poorly fitted or top-dose-only effect, or another doubt; inactive means no such curve, though single readings can be large or run the other way; further: potency means the concentration at half of the fitted maximal effect; on the % scale 0 is the no-effect control and ±100 the full control effect
Target sequence (P15428 whole entry, looked up): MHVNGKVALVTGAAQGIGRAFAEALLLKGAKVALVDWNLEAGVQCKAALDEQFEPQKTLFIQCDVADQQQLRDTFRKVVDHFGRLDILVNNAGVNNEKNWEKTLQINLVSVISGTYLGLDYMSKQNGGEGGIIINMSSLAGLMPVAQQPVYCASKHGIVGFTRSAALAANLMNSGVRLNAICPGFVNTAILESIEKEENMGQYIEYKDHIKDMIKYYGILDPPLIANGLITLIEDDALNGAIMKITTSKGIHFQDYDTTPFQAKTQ
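NADH formation kinetics: reaction with 30 uM PGE2 and 1 mM NAD+ (final), 20 nM enzyme, Tris-HCl pH 8 with Tween 20, after 15 min compound preincubation at room temperature. Fluorescence change, last versus first of five reads.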
CBFb-RUNX1 inh = blocks binding between human CBF-beta and RUNX1 | AlphaScreen CBFb-His/RUNX1-biotin binding, biochemical | Potency, µM (titrated, usually from 59.8 µM), without a hit: top-dose activity, negative = inhibition, actives largely listed as inhibitors | 230,000 tested, under 10 active | AID 1477; further: % of control where 0% means no effect
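Room-temperature protein-protein interaction test with 30 nM each of His-tagged CBF-beta and biotinylated RUNX1, 15 min with compound, then 90 min with nickel plus streptavidin beads. Signal read in AlphaScreen mode.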
PNC inhibitor = inhibitors of perinucleolar compartment assembly; 3.1% of 140,000 active; PC3M PTB-GFP, PNC prevalence imaging, 16 h; hits give low values; activity change (PNC), negative = inhibition, % at 10 µM;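 active means readout at or below -70, meaning at least 70% loss of cells showing the perinucleolar compartment, a nuclear body marking cancer cells; inconclusive means readout between -30 and a set limit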;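 further: plate controls were DMSO wells for no effect and camptothecin positive control wells for full effect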
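Read-out is percentage of cells bearing a perinucleolar compartment, from automated 20x imaging of fixed, Hoechst-stained PC3M PTB-GFP cells. Cells were seeded 4 h, then exposed 16 h to compound (23 nl of library stock) in duplicate plates.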
HTT ATP protect = protects HTT-Q103 PC12 cells, measured by ATP. Potency, µM (titrated, usually from 56.4 µM), inactives show cytoprotection (ATP increase), most hits filed as activators. 0.14% of 230,000 active. PC12 HTT-Q103 induced, cytoprotection, ATP luminescence, 40 h; further: potency means the concentration at half of the fitted maximal effect; % of control where 0% means no effect; nearly all actives have a fitted effect of over 45% in size
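Compounds were screened for protection of PC12 cells against cell death after tebufenozide induction (100 nM final) of mutant Huntingtin exon 1 (Q103) fused to GFP.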
ALDH1A1 inh = inhibitors of human aldehyde dehydrogenase 1A1. 7.3% of 220,000 active. Purified ALDH1A1, NADH fluorescence, propionaldehyde substrate. P00352. Potency, µM (highest dose often 75.3 µM), inactives show top-dose activity, negative = inhibition, actives largely listed as inhibitors; active means well fitted inhibition curve with a large enough effect, not every such curve was filed as active; inconclusive means small, poorly fitted or top-dose-only effect, or another doubt; inactive means no such curve, though single readings can be large or run the other way;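 further: potency means the concentration at half of the fitted maximal effect; plate controls were no enzyme wells and a reference inhibitor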
Target sequence (P00352 whole entry, looked up): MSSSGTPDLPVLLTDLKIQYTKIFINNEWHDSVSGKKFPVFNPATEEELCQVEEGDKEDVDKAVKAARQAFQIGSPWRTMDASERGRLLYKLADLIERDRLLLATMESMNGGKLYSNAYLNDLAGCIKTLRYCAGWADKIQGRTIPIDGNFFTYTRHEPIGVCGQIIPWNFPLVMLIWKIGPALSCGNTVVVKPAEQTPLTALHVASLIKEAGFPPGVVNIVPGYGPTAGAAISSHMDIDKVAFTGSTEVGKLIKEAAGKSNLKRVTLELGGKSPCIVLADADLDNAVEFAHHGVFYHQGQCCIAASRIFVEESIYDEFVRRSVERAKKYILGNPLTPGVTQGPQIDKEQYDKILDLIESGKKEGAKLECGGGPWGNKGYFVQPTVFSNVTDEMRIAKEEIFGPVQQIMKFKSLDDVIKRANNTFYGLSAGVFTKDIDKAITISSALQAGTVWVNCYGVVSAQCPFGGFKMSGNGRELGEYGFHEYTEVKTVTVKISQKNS
HttQ103 aggreg = reduces HttQ103-GFP aggregates in PC12 cells; PC12 HttQ103-GFP aggregates, Acumen cytometry, 40 h; Potency, µM (doses to about 46.1 µM), inactives show at the top dose activity change, negative = inhibition, hits mostly inhibitors; 1.1% of 220,000 active; AID 1688; further: potency means the concentration at half of the fitted maximal effect; on the % scale 0 is the no-effect control and ±100 the full control effect; nearly all actives have a fitted effect of over 60% in size
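PC12 cells stably carrying ecdysone-inducible HTT exon 1 Q103–GFP were induced with tebufenozide (100 nM final) and treated with library compounds in titration. GFP aggregates in lysates were counted by laser scanning cytometry.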
Active calls of the source: *; [ ] = another dose, or the depositor's remark. A selection: hits, their analogues and other compounds. The true share with any hit is near 11%. Unless noted, the call rests on the fitted dose curve; in most records, active means well fitted curve in the direction sought with a large enough effect; inconclusive means small, poorly fitted or top-dose-only effect, or another doubt; inactive means no such curve, though single readings can be large; an effect the other way counts as inactive or inconclusive.

Cc1c(C(=O)OCC(C)C)[nH]c2c1C(=O)CC(c1ccco1)C2 (centres undefined) was read as HPGD inh -26%, CBFb-RUNX1 inh inconclusive, PNC inhibitor -88*, HTT ATP protect -34%, ALDH1A1 inh 11µM* and HttQ103 aggreg inconclusive.
`COc1cccc(C2NC(=O)c3sc(=S)n(-c4ccccc4)c3N2)c1` (centres undefined) gave HPGD inh -10%, CBFb-RUNX1 inh -8%, PNC inhibitor 17, HTT ATP protect -8%, ALDH1A1 inh -8% and HttQ103 aggreg -29%.
Screening CCOc1ccc(C(=O)NC(=S)Nc2ccc(N3CCC(C)CC3)cc2)cc1[N+](=O)[O-] returned HPGD inh -30%, CBFb-RUNX1 inh -8%, PNC inhibitor -119*, HTT ATP protect 24%[10 µM], ALDH1A1 inh 7.9µM* and HttQ103 aggreg 11%.
`CCc1c2c(nc3c(C(C)C)cccc13)-c1cccc(=O)n1C2` gave HPGD inh inconclusive, CBFb-RUNX1 inh inconclusive, HTT ATP protect -72% and ALDH1A1 inh inconclusive.
Cc1cc(N/N=C/c2ccc(Cl)cc2)nc(NCc2ccccc2)n1 was read as HPGD inh -10%, CBFb-RUNX1 inh -11%, PNC inhibitor 5, ALDH1A1 inh 8% and HttQ103 aggreg 13µM*.
O=C(NC(=S)Nc1ccc(N2CCOCC2)cc1)c1cncc(Br)c1 was read as HPGD inh 18µM*, CBFb-RUNX1 inh -5%, PNC inhibitor 23, HTT ATP protect 11%[10 µM], ALDH1A1 inh inconclusive and HttQ103 aggreg -20%.
For COc1cccc(-c2ccc3ncnc(N4CCNCC4)c3c2)c1 the results were HTT ATP protect -69% and ALDH1A1 inh -4%.
Cc1cc2cc(C(c3nnnn3Cc3ccco3)N3CCc4ccccc43)c(=O)[nH]c2cc1C (centres undefined) was read as CBFb-RUNX1 inh inconclusive, PNC inhibitor -6, HTT ATP protect -32%, ALDH1A1 inh 7.9µM* and HttQ103 aggreg -4%.
Screening O=[N+]([O-])c1ccc(/C=N/NS(=O)(=O)c2ccc(Cl)cc2)o1 returned HPGD inh 28µM*, CBFb-RUNX1 inh 13%, PNC inhibitor 82, HTT ATP protect 0%[10 µM], ALDH1A1 inh 7.9µM* and HttQ103 aggreg 23%.
Screening CC1OCC23CC[C@@]4(C)CCC(C)(C)C[C@H]4[C@]2(C)CCC12C3CC[C@@]1(C)C2C(=O)CC(=O)[C@@H]1C (some centres undefined) returned HPGD inh -1%, CBFb-RUNX1 inh -4%, HTT ATP protect -25% and ALDH1A1 inh 9%.
For CC1(C)Oc2ccc(C(=O)N3CCCCC3)cc2N(CC(=O)NCc2ccccc2)C1=O the results were HPGD inh -11%, CBFb-RUNX1 inh -4%, PNC inhibitor 30, HTT ATP protect -5%[10 µM], ALDH1A1 inh inconclusive and HttQ103 aggreg 30%.
`Cc1ccc2occ(C(c3nnnn3Cc3ccccc3)N3CCOCC3)c(=O)c2c1` (centres undefined) gave HPGD inh -9%, CBFb-RUNX1 inh 6%, PNC inhibitor 11, HTT ATP protect 0%, ALDH1A1 inh 3% and HttQ103 aggreg inconclusive.
`O=C(c1ccc(N2C(=O)C3CC=C(Cl)CC3C2=O)cc1)N1CCOCC1` (centres undefined) gave CBFb-RUNX1 inh 1% and ALDH1A1 inh -2%.
For CCOc1ccc(C(CC(=O)O)NC(=O)c2cccs2)cc1OC (centres undefined) the results were CBFb-RUNX1 inh 0%, HTT ATP protect 23%[10 µM], ALDH1A1 inh 3% and HttQ103 aggreg 17%[9.22 µM].
`COc1ccccc1Nc1ccc(N)cc1` gave CBFb-RUNX1 inh inconclusive, HTT ATP protect -14%[10 µM], ALDH1A1 inh 28µM* and HttQ103 aggreg -15%.
`CC(C)CC1(C(=O)NCC2CC2)C=CCN1C(=O)c1ccccc1` (centres undefined) gave HPGD inh 18µM*, CBFb-RUNX1 inh 10%, HTT ATP protect 12% and ALDH1A1 inh 25µM*.
For O=C(/C=C/C=C/c1ccccc1)CC1(O)C(=O)N(CCc2ccccc2)c2ccccc21 (centres undefined) the results were HPGD inh -14%, CBFb-RUNX1 inh -16%, PNC inhibitor 30, HTT ATP protect -37%, ALDH1A1 inh inconclusive and HttQ103 aggreg 16%.
For COC(=O)C1=C(C)NC(=O)NC1c1ccc(-c2ccc(Cl)cc2)o1 (centres undefined) the results were CBFb-RUNX1 inh -4%, HTT ATP protect 22%[10 µM], ALDH1A1 inh 11µM* and HttQ103 aggreg 21%[9.22 µM].
CCC(CC)C(=O)Nc1cccc(C(=O)NCCc2ccccc2)c1 was read as CBFb-RUNX1 inh 4%, HTT ATP protect -33%, ALDH1A1 inh 12% and HttQ103 aggreg -8%[9.22 µM].
COc1ccc(OC)c(Nc2nc(=O)c3cccnc3s2)c1 was read as CBFb-RUNX1 inh -4%, HTT ATP protect -27%, ALDH1A1 inh 2µM* and HttQ103 aggreg 7%.
`O=c1ccn(Cc2ccccc2)cc1` gave CBFb-RUNX1 inh 1%, HTT ATP protect -9%[10 µM] and HttQ103 aggreg -13%[9.22 µM].
Screening CCN(CC)S(=O)(=O)c1ccc(-n2c(=O)c(C(C)C)c(C)n2C)cc1 returned CBFb-RUNX1 inh 9%, HTT ATP protect -22%[10 µM], ALDH1A1 inh -1% and HttQ103 aggreg -15%[9.22 µM].
`COc1ccc(CNC(=S)NCc2ccc(OC)cc2)cc1` gave CBFb-RUNX1 inh -1%, HTT ATP protect -23%, ALDH1A1 inh 20µM* and HttQ103 aggreg 5%[9.22 µM].
For Cc1cccc2nc(CSc3nc4ccc([N+](=O)[O-])cc4[nH]3)c(Br)n12 the results were HPGD inh inconclusive, CBFb-RUNX1 inh -9%, PNC inhibitor -19, HTT ATP protect 25%[10 µM], ALDH1A1 inh 25µM* and HttQ103 aggreg -38%.
For CS(=O)(=O)N1CC(C(=O)O)Oc2ccc(CC(=O)O)cc21 (centres undefined) the results were CBFb-RUNX1 inh -5%, HTT ATP protect -31%, ALDH1A1 inh 6% and HttQ103 aggreg -1%.
O=C(O)c1ccccc1-n1ncc2c1/C(=C/c1ccc(Cl)cc1)CC2 was read as CBFb-RUNX1 inh -12%, HTT ATP protect 13%[10 µM], ALDH1A1 inh 22µM* and HttQ103 aggreg 22%[9.22 µM].
`COc1ccc(Cn2c(CCC(=O)O)nc3cccnc32)cc1` gave HPGD inh -4%, CBFb-RUNX1 inh 5%, PNC inhibitor 36, HTT ATP protect 14%, ALDH1A1 inh 14% and HttQ103 aggreg -3%.
`CC#CCN1c2ccccc2[C@]23C[C@@H](C(=O)OC)N(S(=O)(=O)c4ccc([N+](=O)[O-])cc4)C2=NC(C(=O)OC)=C(C(=O)OC)[C@H]13` gave HPGD inh -3%, CBFb-RUNX1 inh 2%[13.1 µM], HTT ATP protect 5%[10 µM] and ALDH1A1 inh 16%[13.5 µM].
